Rows were chosen to be rich in hits. Some 2.8% of all compounds tested hit in one or more screens of this group.
IP6K1 inhibitor – inhibitors of human IP6K1. Q92551. IP6K1 kinase, ADP-Glo luminescence, 2 h; active compounds read low. activity change, % (series mostly up to about 58 µM). hit rate 0.81% among 140,000. AID 1645851; in the data active = activity change below about -25%; note: % is set by controls: 0 for no effect and ±100 for the full control effect
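ADP-Glo luminescence measures ADP made by human IP6K1 during a 2 h RT reaction with ATP/IP6 (mix at 1.3 mM/130 uM); top library doses 57.5 and 19.1 uM final.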
KDM5B inhibitor – blocks human KDM5B histone demethylase activity; AID 1347165; hit rate 2.6% among 220,000; Q9UGL1; KDM5B demethylase, FDH-coupled NADH fluorescence (FDH is formaldehyde dehydrogenase); Potency, µM (top dose mostly 57.7 µM), most hits filed as inhibitors; active = well fitted inhibition curve with a large enough effect; inconclusive = small, poorly fitted or top-dose-only effect; inactive = no such curve, though single readings can be large or run the other way; note: potency is the fitted concentration of half-maximal effect; 0% is about no effect; nearly all actives have a fitted effect of over 70% in size
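Coupled FDH/NAD⁺ fluorescence readout. KDM5BΔAP 200 nM final; compound titration, 10 min RT preincubation; substrate mix 12.5 µM H3K4me3, 25 µM 2-OG, 50 µM Fe(II), 100 µM ascorbate, 0.25 mM NAD⁺, 0.25 U/mL FDH; ΔRFU over 30 min.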
Starred values were filed as active, the others as inactive; i = inactive; u = inconclusive; x = no result given.

SMILES	IP6K1 inhibitor	KDM5B inhibitor
O=C(NC12CC3CC(CC(C3)C1)C2)C1CCCCC1	x	i
COCCn1c(C)nnc1-c1cc(-c2ccnc(C)c2)ccn1	-6.0	i
CN(C)c1ccc2ncc(Nc3ccc(Oc4ccccc4)cc3)n2n1	-10.9	i
COc1cccc(-n2nc(C(=O)O)cc2-c2ccc(C3CCCCC3)c(Cl)c2)c1	-38.2*	x
O=C(O)C12CC3CC(C1)CC([N+](=O)[O-])(C3)C2	x	i
CCCN(C)C(=O)c1ccc(-c2nnc3ccc(NC(=O)C4CCC4)cn23)cc1	5.7	22.4µM*
Cc1cn2nc(C(=O)NC3CCC(C)CC3)cc2c(N2CCCC2)n1 (stereo not drawn)	4.8	28.2µM*
CC(C)Oc1cccc(-c2cccc(COc3cnc4c(ccn4CC(=O)O)c3)c2)c1	-7.9	u
Cc1nc2ncccn2c1C(=O)N[C@H]1CCOC[C@H]1C1CCOCC1	7.2	28.2µM*
COCCNC(=O)c1ccc2nnc(-c3cc(C(F)(F)F)cc(C(F)(F)F)c3)n2c1	-1.6	x
Cc1nc(-c2ccc(Cl)cc2)n(Cc2ccc(F)c(F)c2)c(=O)c1CCO	-1.1	u
Fc1ccc(-c2nnc3ccc(NCCc4ccccc4)nn23)nc1	-23.0	i
CC(O)c1ccc(-c2ccc(CNCCc3ccccc3)o2)cc1 (stereo not drawn)	x	i
CC1CCC(NC(=S)NC2CC2)CC1 (stereo not drawn)	x	i
Cc1noc(C)c1S(=O)(=O)N1CCC[C@H](n2c(=O)n(C)c3cccnc32)C1	9.7	i
Cc1ccccc1NC(=O)Cn1nc2c(cc1=O)CC(C)CC2 (stereo not drawn)	x	i
Cn1cnc2cc(-c3cccc4[nH]ccc34)cc(C(=O)NCc3cccnc3)c21	-10.0	u
CN1CCC(CNc2nccc(C3(c4ccccc4Cl)CCNCC3)n2)C1 (stereo not drawn)	5.4	u
O=C1CC2(CCN(C(=O)C3CCCN(C(=O)Nc4ccccc4)C3)CC2)Oc2ccccc2N1 (stereo not drawn)	-7.3	x
COC(=O)c1c(C)cccc1NCC(=O)NC(=O)NC(C)C	x	i
O=C(O)CSCC(=O)N[C@H]1C[C@H]2C(=O)Nc3ccc(-c4cccs4)cc3C(=O)N2C1	1.1	28.2µM*
CCOC(=O)C1CCN(C(=O)c2cn3ccnc(-c4ccc(OC)cc4)c3n2)CC1	21.9	25.1µM*
COc1ccc(-c2cc(N3CCCC(NC(=O)c4ccc5[nH]ccc5c4)C3)n[nH]2)cc1 (stereo not drawn)	2.0	u
CN1CCN(c2cc(=O)c3ccnc(-c4ccccc4F)c3o2)CC1	-7.0	35.5µM*
COCCNc1ncc(-c2ccc([S+](C)(=O)[O-])cc2)c2c1OCC2	1.9	31.6µM*
SMILES	IP6K1 inhibitor	KDM5B inhibitor
COCCNc1ncc(-c2ccncc2)c2c1OCC2	-1.6	u
O=C(C1CC1)N1CCCN(c2nc3ncccc3o2)CC1	-1.8	u
Cc1noc(C)c1-c1cc(-c2ccccc2O)cn2cncc12	-6.5	i
O=S(=O)(c1ccc(F)c(F)c1)N1CCN(C23CC4CC(CC(C4)C2)C3)CC1	x	i
CNC(=O)c1cc(C2CC2)nc2c1c(C1CCN(C(=O)c3ccncc3)C1)nn2C (stereo not drawn)	18.2	x
c1cn2cc(-c3ccc4cn[nH]c4c3)nc(Nc3ccc(N4CCOCC4)cc3)c2n1	-9.4	x
COCCn1cnc2ccc(OCc3ccc(Cl)cc3)nc2c1=O	11.2	i
O=C(Cc1ccc(F)cc1)NCc1nnc2cc(-c3nc(C4CC4)no3)ccn12	4.5	28.2µM*
O=Cc1ccc(-c2ccc(O)cc2)cc1	-9.7	14.1µM*
COC(=O)[C@@H]1Cc2ncn(Cc3ccccc3)c2CN1S(=O)(=O)c1cccc(C(F)(F)F)c1	17.6	i
Cc1ccc(-c2noc(-c3ccc(N4CCC(C)CC4)c([N+](=O)[O-])c3)n2)cc1	-6.7	i
COc1cccc(C(=O)NCc2nnc3ccc(-c4ccc(C)cc4)nn23)c1OC	-20.0	14.1µM*
CCN1CCN(CCNC(=O)c2nnn3cc(-c4ccccc4)[nH]c(=O)c23)CC1	-13.7	28.2µM*
Cn1c(=O)[nH]c(=O)c2c1nc(CN1CCN(Cc3ccccc3)CC1)n2CCCc1ccccc1	x	i
O=C(O)C1CCCCN1C(=O)c1ccc(Cl)c(S(=O)(=O)N2CCCCC2)c1 (stereo not drawn)	x	i
CCc1ccc2oc(C(=O)NCC(c3ccco3)N3CCOCC3)cc(=O)c2c1 (stereo not drawn)	x	i
Cc1ccc2c(C(=O)NCc3ccc(Cl)cc3Cl)cnn2c1	-1.9	u
O=C(Cc1ccccc1Cl)NCc1nnc2ccc(-c3ccccc3)nn12	13.6	11.2µM*
CC(C)(C)CC(=O)N1CCN2C(=O)c3cc(-c4ccc5c(c4)OCO5)ccc3NC(=O)[C@H]2C1	6.3	u
O=C(NCCc1cnc[nH]1)c1cc(-c2ccccc2F)cc2c1OCCN2Cc1cccnc1	-15.8	22.4µM*
CNC(=O)c1cc(-c2ccccc2C)cc2c1OCCN2Cc1cccnc1	4.2	u
Cn1c(=O)c2c(nc(Nc3ccc(Cl)cc3Cl)n2CC(=O)O)n(C)c1=O	x	i
CC(C)(C)C(=O)COC(=O)c1ccccc1SCC1CCCO1 (stereo not drawn)	x	i
CN(C)c1ccc(C(=O)N2CCN3C(=O)c4cc(-c5ccc6c(c5)OCO6)ccc4NC(=O)[C@H]3C2)cc1	15.0	35.5µM*
CCS(=O)(=O)N1CCCCCCNC(=O)[C@@H]2C[C@@H](C(=O)N3CCN(c4ccccn4)CC3)C[C@@H]21	-0.4	u
SMILES	IP6K1 inhibitor	KDM5B inhibitor
Cc1cccc(CNC(=O)NCC2CCN(Cc3ccncc3)C2)c1 (stereo not drawn)	16.4	14.1µM*
O=C(c1ccncc1)N1C[C@@H]2OCC(=O)N(Cc3ccncc3)[C@@H]2C1	-6.7	u
O=C(Nc1ccc2c(c1)OCCO2)N1CCC(NS(=O)(=O)c2ccc(Cl)cc2)CC1	x	i
COc1ccc(CCc2nc3nccc(-c4cc(OC)c(OC)c(OC)c4)n3n2)cc1	-12.3	u
CN1C[C@H](C(=O)NCc2ccncc2)C[C@H]1c1cccc(C(F)(F)F)c1	12.4	i
COCCNC(=O)c1cnc2c(c1)N(C(=O)Cc1cn(C)c3ccccc13)CCC2	6.5	u
Cc1ccc2c(COC(=O)COc3ccccc3)cc(=O)oc2c1C	x	i
COCCN1CCC2(CCC1=O)CN(c1ccc(C#N)cn1)CCN2C (stereo not drawn)	14.6	28.2µM*
COc1cccc([S+](=O)([O-])N2CCC3(COc4ccccc4C(=O)N3)C2)c1 (stereo not drawn)	19.9	31.6µM*
Fc1ccc(-c2noc([C@@H]3Cc4nc[nH]c4CN3Cc3ccccc3)n2)cc1Cl	0.2	35.5µM*
CCNC(=O)O[C@@H]1CO[C@H]2[C@@H]1OC[C@@H]2Nc1nccc(-c2cccs2)n1	-6.9	28.2µM*
O=C1[C@@H]2C[C@@H](CN2Cc2nccs2)Oc2ccccc2N1Cc1ccc(OC(F)(F)F)cc1	0.4	28.2µM*
COc1ccc(-c2cc3nc4c(c(=O)n3[nH]2)CN(C(=O)NCc2ccco2)CC4)cc1	11.3	25.1µM*

Compound activity as filed in PubChem BioAssay.
